Records with an inconclusive call do not appear. Unmarked numbers belong to inactive results. Calls follow the shape of the dose curve; as a rule, active = well fitted activation curve with a large enough effect in the repeat runs; inconclusive = weak or mixed curves; inactive = flat fitted curve, though single readings scatter.
assay: A CellTox Green Cytotoxicity Assay to monitor cytotoxicity in HepG2 cells - 24 hour (AID 1224878); conditions: CellTox Green fluorescence; series mostly up to 76.8 µM; cytotoxicity: at the top concentration; also: nearly all actives have a fitted effect of over 45% in size
Method in brief: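 First, HepG2 cells (600/well) mixed with reagent were plated; second, after 5 h at 37 C they received compounds via pintool; third, fluorescence was measured at 0 h through 40 h at 8 h intervals.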
% is scaled to controls: 0 for no effect and ±100 for the full control effect.

| Structure (SMILES) | cytotoxicity |
| --- | --- |
| N=C(N)S(=O)O | -0.199% |
| CC[C@@]1(c2ccccc2)NC(=O)N(C)C1=O | -4.22% [at 35.3 µM] |
| CC(=O)Oc1ccc(C(C)=O)cc1 | 2.3% |
| Cc1ccc(N)nc1 | -6.04% |
| CCCOc1ccc(C(=O)OCCN(CC)CC)cc1N | -9.38% [at 35.3 µM] |
| CCCCCCC(O)CO (stereo not drawn) | 0.17% |
| CC(=O)OC/C=C(/C)CCC=C(C)C | -14.4% |
| CC(C)(C)OC(=O)c1ccccc1C(=O)O | 12.3% |
| CC1=C(O)C(=O)CO1 | -3.26% |
| O=C(O)Cc1ccccc1Oc1ccc(Cl)cc1Cl | -4.09% [at 35.3 µM] |
| O=c1c(O)c(O)c1=O | -1.08% |
| NCC1CCC(C(=O)Oc2ccc(CCC(=O)O)cc2)CC1 (stereo not drawn) | -23.3% [at 35.3 µM] |
| Cc1cc(=O)oc2cc(O[C@@H]3SC[C@@H](O)[C@H](O)[C@H]3O)ccc12 | -8.27% [at 35.3 µM] |
| CO/N=C(\C(=O)O)c1csc(NC(=O)CCl)n1 | -2.11% [at 35.3 µM] |
| C=CCN1CCc2nc(N)sc2CC1 | -0.274% [at 35.3 µM] |
| COc1ccc2cc(CCC(C)=O)ccc2c1 | -4.12% [at 35.3 µM] |
| CCCCCCCCC1CO1 (stereo not drawn) | 1.54% |
| Cc1nc2ccc(Cl)cc2[nH]1 | -4.85% |
| CC(C)c1cc(C(C)C)cc(C(C)C)c1 | -14.3% |

| Structure (SMILES) | cytotoxicity |
| --- | --- |
| COC(=O)c1ccc(NC(C)=O)cc1OC | -4.49% [at 35.3 µM] |
| O=S(=O)(O)c1ccc(Cl)cc1 | -4.9% |
| C=COCCCCO | -18.7% |
| C/C(=N\O)c1ccc(OCC(=O)N2CCCCC2)cc1 | 0.547% [at 35.3 µM] |
| Cc1cccc(N)n1 | -6.15% |
| CCCCCCCCCCCC(C)=O | 0.659% |
| CN(C)CCc1c[nH]c2ccc(C[C@H]3COC(=O)N3)cc12 | -3.27% [at 35.3 µM] |
| CC(=O)/C=C/C=C1/C2CCC(C2)C1(C)C (stereo not drawn) | 4.69% [at 35.3 µM] |
| Cc1ccc(O)c([N+](=O)[O-])c1 | -0.714% |
| CCCCN=C(N)N=C(N)N | 3.01% [at 35.3 µM] |
| CN(C)CCC[C@@]1(c2ccc(F)cc2)OCc2cc(C#N)ccc21 | 11% [at 35.3 µM] |
| O=C(O)P(=O)(O)O | -16.1% [at 35.3 µM] |
| CC(=O)SCC(CC(=O)c1ccc(C)cc1)C(=O)O (stereo not drawn) | 0.0987% [at 35.3 µM] |
| CC(C)(C)C(=O)CCc1ccc(Cl)cc1 | 8.78% |
| Nc1ccc(C(=O)NCC(=O)O)cc1 | -11% [at 35.3 µM] |
| NC(=O)CC[C@@H](N)C(=O)O | -7.68% [at 35.3 µM] |
| C[n+]1ccccc1/C=N/O | 2.7% [at 35.3 µM] |
| COc1cc2nc(N3CCN(C(=O)C4CCCO4)CC3)nc(N)c2cc1OC (stereo not drawn) | -11.9% [at 35.3 µM] |
| COc1cnc(NS(=O)(=O)c2ccc(N)cc2)nc1 | -17.5% [at 35.3 µM] |

Source: PubChem BioAssay (Tox21)
